Hit rate of the full screen: of about 360,000 compounds, about 25,000 (6.9%) were called active. Not shown: some 9% with an inconclusive outcome. Calls follow the shape of the dose curve; as a rule, active = well fitted inhibition curve with a large enough effect; inconclusive = small, poorly fitted or top-dose-only effect; inactive = flat fitted curve, though single readings scatter. The list comes from a sample in which actives are over-represented; it also holds similar structures and randomly drawn compounds. A call without a number means that no potency is given here.
target: Luciferin 4-monooxygenase (Photinus pyralis) (UniProt P08659); experiment: qHTS profiling assay for firefly luciferase inhibitor/activator using purifed enzyme and Km concentrations of substrates (counterscreen for miR-21 project); settings: purified FLuc, luminescence inhibition; series mostly up to 57.5 µM; also: nearly all actives have a fitted effect of over 55% in size
Summary of the method: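 Purified P. pyralis luciferase, 10 nM final, with Km-level 10 uM D-luciferin and 10 uM ATP in 50 mM Tris acetate pH 7.5, 10 mM Mg acetate, 0.01% Tween-20, 0.05% BSA; 6-point qHTS titration about 60 µM downward; luminescence read.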
Potency is read from the fitted curve at half-maximal effect.

Chain of Luciferin 4-monooxygenase (Photinus pyralis) (P08659 whole entry, looked up): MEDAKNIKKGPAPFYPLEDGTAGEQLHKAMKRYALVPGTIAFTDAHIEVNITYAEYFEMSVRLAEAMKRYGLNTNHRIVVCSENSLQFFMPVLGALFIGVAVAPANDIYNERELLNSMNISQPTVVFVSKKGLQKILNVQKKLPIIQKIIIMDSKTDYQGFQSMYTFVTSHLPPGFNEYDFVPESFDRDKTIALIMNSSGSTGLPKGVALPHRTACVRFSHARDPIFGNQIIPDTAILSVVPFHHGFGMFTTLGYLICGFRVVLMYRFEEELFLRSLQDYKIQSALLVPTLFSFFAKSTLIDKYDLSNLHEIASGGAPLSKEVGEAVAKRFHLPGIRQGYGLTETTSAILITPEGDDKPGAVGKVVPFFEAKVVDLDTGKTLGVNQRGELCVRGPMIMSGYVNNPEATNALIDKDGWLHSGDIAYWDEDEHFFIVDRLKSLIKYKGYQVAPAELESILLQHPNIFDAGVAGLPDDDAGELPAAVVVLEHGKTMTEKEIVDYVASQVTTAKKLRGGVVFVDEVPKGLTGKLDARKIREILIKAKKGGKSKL

Row | SMILES | Potency
1 | CN(Cc1ccccc1)C(=O)CCS(=O)(=O)c1cc(Br)cc2c1N(C(=O)C1CC1)CC2 | inactive
2 | O=c1[nH]c(N2CCOCC2)nc2ccccc12 | inactive
3 | Cc1ccccc1CSCCNC(=O)C1CCN(S(=O)(=O)Cc2ccccc2)CC1 | inactive
4 | COc1ccc(-c2onc(C)c2C)cc1S(=O)(=O)NCCc1ccccc1 | inactive
5 | O=C(Nc1cccc(Cl)c1)OCc1ccccn1 | 26.9 µM (active)
6 | COc1ccc(CCNCc2c(C(=O)O)c(C)n(Cc3cccc(C)c3)c2C)cc1OC | inactive
7 | O=C(NCC1CCCO1)c1cc2c(s1)CCCC2 (stereo not given) | 12 µM (active)
8 | CC1=C(c2ccc(C)cc2)S(=O)(=O)NC1=NCCCN1CCN(c2cc(C)ccc2C)CC1 | inactive
9 | COc1cc(OC)cc(C(=O)NCC(=O)OCc2csc(-c3ccccc3)n2)c1 | inactive
10 | Cn1c(=O)c(C(=O)O)nn(-c2ccccc2)c1=O | inactive
11 | COc1ccc(C2=NC3(CCCCC3)N(CC(=O)Nc3ccc(C(C)C)cc3)C2=O)cc1 | inactive
12 | Cn1cccc1/C=N/NC(=O)CNc1cccc2ccccc12 | inactive
13 | COc1ccc(-c2nc(Cn3c(=O)cc(C)c4c(C)nn(-c5ccccc5)c43)c(C)o2)cc1OC | inactive
14 | CCCC(=O)Nc1ccc2c(c1)nc(CCNC(=O)c1ccco1)n2C | inactive
15 | O=C(NCCS(=O)(=O)NCc1ccc(F)cc1)c1ccccc1 | inactive
16 | COC(=O)COc1ccc2c(c1C)O/C(=C\c1ccco1)C2=O | 2.13 µM (active)
17 | CCC(CC)c1nnc(NS(=O)(=O)Cc2ccccc2)s1 | inactive
18 | CC(=O)Oc1ccc2c(c1)C(=O)c1ccccc1C2=O | 8.49 µM (active)
19 | Cc1nc2ccc(S(=O)(=O)N(CC(=O)Nc3ccc(F)cc3)Cc3ccccc3)cc2s1 | inactive
20 | CCc1c(C)sc(NC(=O)C2c3ccccc3Oc3ccccc32)c1C(=O)OC(C)C | inactive
21 | Cc1ccc(CCCOC(=O)C[N+]2(C)CCCC2)cc1 | inactive
22 | CN(C(=O)CSc1nnc(Nc2ccccc2)s1)C1CCS(=O)(=O)C1 (stereo not given) | 16.9 µM (active)
23 | COc1cc(Br)cc2cc(S(=O)(=O)c3ccccc3)c(=O)oc12 | inactive
24 | O=C(Nc1cccc(-c2nc3ccccc3[nH]2)c1)c1ccc(C(=O)Nc2cccc(-c3nc4ccccc4[nH]3)c2)cc1 | 12 µM (active)

Row | SMILES | Potency
25 | Cc1nn(C)cc1S(=O)(=O)N1CCN(c2ccc(F)cc2)CC1 | inactive
26 | CN1CCN(c2ccc(NC(=O)c3ccc4c(c3)OCCO4)cc2Cl)CC1 | 4.78 µM (active)
27 | CCc1ccc(NC(=O)Cn2ncn3c(cc4ccccc43)c2=O)cc1 | inactive
28 | CN(C)S(=O)(=O)c1cccc(NC(=O)COC(=O)C2(c3ccccc3F)CCCC2)c1 | inactive
29 | COc1ccc(C(=O)NC2CC(C)(C)Cc3c2cnn3-c2ccccc2)c(OC)c1 (stereo not given) | inactive
30 | Cc1ccc(SCC(=O)c2cc(C)c(OC(=S)N(C)C)c(C)c2)cc1 | 8.49 µM (active)
31 | CC1=C(C(=O)N2CCN(c3cccc(C(F)(F)F)c3)CC2)C2(CCCCC2)OC1=O | inactive
32 | CN(CC(=O)Nc1cccc(C(F)(F)F)c1)S(=O)(=O)c1cccs1 | inactive
33 | CCOc1ccc(OCC)c(NC(=O)c2c(C)nn(-c3ccccc3)c2-n2cccc2)c1 | inactive
34 | CCN(CC)S(=O)(=O)c1ccc2c(c1)N(CC(=O)NCc1ccccc1)C(=O)CS2 | inactive
35 | Cn1c(=O)c2c(ncn2CC(=O)Nc2cccc(C(F)(F)F)c2)n(C)c1=O | inactive
36 | COc1ccc(S(=O)(=O)N2CCN(C(=O)NC3CCCCC3)CC2)cc1 | inactive
37 | COC(=O)c1cccc(NC(=O)c2cccc(N3C(=O)CCC3=O)c2)c1 | inactive
38 | CCCNC(=O)C(CC)n1nc(CC)n2c(cc3oc(C)cc32)c1=O (stereo not given) | inactive
39 | COc1ccccc1N1CCN(CCCNC(=O)c2cnn(-c3ccccc3Cl)c2C2CCN(C(=O)OC(C)(C)C)CC2)CC1 | inactive
40 | CCOc1ccc(-c2nonc2NC(=O)c2oc3ccc(C)cc3c2C)cc1OCC | inactive
41 | COc1ccc(/C=C2\N=C3CCCN3C2=O)cc1 | 15.1 µM (active)
42 | COC(=O)NNC(=O)C1CCC(C)CC1 (stereo not given) | inactive
43 | CCc1nc2ccccc2c(C(=O)NCc2ccc(OC)cc2)c1C | inactive
44 | O=[N+]([O-])c1ccc(N=Cc2c(O)ccc3ccccc23)cc1 | inactive
45 | CC(=O)OCc1cc2cc(C)ccc2[nH]c1=O | inactive
46 | CSc1nnc2ccc(-c3ccc(C)cc3)nn12 | inactive
47 | Cc1ccccc1OCC(=O)Nc1ccc2c(c1)ncn2C | 21.3 µM (active)
48 | Cc1ccc(OCC(=O)Nc2ccc(N3CCN(C(=O)c4ccco4)CC3)cc2)c(C)c1 | inactive

Row | SMILES | Potency
49 | O=C(CCc1ccccc1)Nc1nn[nH]n1 | inactive
50 | Cc1ccccc1-n1c(SCC(=O)NCc2cccs2)nnc1-c1ccncc1 | inactive
51 | Cc1ccc(-n2c(-c3ccc(Cl)cc3)n[nH]c2=S)cc1 | inactive
52 | Cc1cc(-n2nc(C)cc2C)n2ncc(-c3ccccc3)c2n1 | inactive
53 | O=C(Cc1ccccc1)N/N=C/c1ccc(Cl)cc1Cl | inactive
54 | Cc1cc(C)nc(S/C=C/C(=O)c2ccccc2)n1 | 3.79 µM (active)
55 | COC(=O)c1cnn(-c2ccc(C(=O)Nc3ccc(OC(F)(F)F)cc3)cc2)c1N | inactive
56 | COc1cc(C2c3c(oc4ccccc4c3=O)C(=O)N2c2nc(C)c(C)s2)ccc1O (stereo not given) | inactive
57 | COc1ccc(NC(=S)N2CCc3cc(OC)c(OC)cc3C2)cc1 | inactive
58 | COc1ccc(/C(N)=N/OC(=O)Cc2ccccc2)cc1 | 19 µM (active)
59 | Cc1c(C(=O)Nc2cccc(Cl)c2)cn2c(nc3ccccc32)c1C#N | inactive
60 | CCOc1ccc(CNC(=O)c2cccc(Nc3nc4ccccc4n4nnnc34)c2)cc1OC | inactive
61 | COc1ccccc1NC(=O)c1cc(Cl)nnc1Cl | inactive
62 | CCOc1ccc(NC(=O)CCC(=O)N2CC(C)Oc3ccc(C)cc32)cc1 (stereo not given) | inactive
63 | COc1ccc(C(=O)COC(=O)CCCC(=O)Nc2cc(C(F)(F)F)ccc2Cl)cc1 | 2.13 µM (active)
64 | Cc1cc(C)cc(NC(=O)CSc2nc(=O)n(CCN3CCOCC3)c3c2CCC3)c1 | inactive
65 | Cn1c(=O)c(=O)n(C)c2cc(NC(=O)c3ccccc3Br)ccc21 | inactive
66 | O=C(NC(=S)Nc1cccc(-c2ccc(CO)o2)c1)c1cccs1 | 19 µM (active)
67 | CC(=O)Nc1ccc(C(=O)/C=C/c2ccc[nH]2)cc1 | 8.49 µM (active)
68 | Cc1ccsc1-c1cc(C(=O)O)c2c(ccc3ccccc32)n1 | 5.36 µM (active)
69 | CN(Cc1nc(-c2cnccn2)no1)Cc1n[nH]c2c1CCCCC2 | inactive
70 | CCOC(=O)c1ccccc1NC(=O)c1sc2nc(-c3ccc(F)cc3)cn2c1C | inactive

— PubChem BioAssay AID588342 (National Center for Advancing Translational Sciences (NCATS), 2011)
